# Assay results taken from PubChem BioAssay (NCI).
# The panel holds about 83,000 compounds, 20% with a hit somewhere; the sample as a whole holds those more often.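 Method: cells in 96-well plates; compound added at one concentration; 48 h incubation; percent growth measured; values under 10 scored active.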 Values without a mark were called inactive. Active and inactive are the calls of the source.
# Tested on: SK-MEL-2 melanoma
# Experiment: NCI-60 one-dose screen, 48 h (100 = growth as untreated, 0 = no growth, -100 = all killed)
# Details: 10 µM unless noted
# Experimental: Growth inhibition of the SK-MEL-2 human tumor cell line is measured as a screen for anti-cancer activity. Cells are grown in 96 well plates and exposed to the test compound for 48 hours. Compounds are tested at a single concentration, which is 10^-5 M for most compounds. The reported endpoint is percent growth (GI% or GIPRCNT), where numbers from 0 - 100% represent growth inhibition, and numbers from -100% - 0 represent cell death. For example, a value of 40 represents 60% growth inhibition. A value of 0 means no net growth occurred over the course of the experiment. A value of -40 indicates 40% of cells at the beginning of the experiment died by the end of the experiment. A value of -100 means all cells are dead at the end of the experiment.
# NCI-60 Human Tumor Cell Lines Screen was performed using the standard one-dose NCI protocol, which is described in more detail at https://dtp.cancer.gov/discovery_development/nci-60/default.htm.
# Compounds with GIPRCNT values below 10 were considered active. Activity score was based on GIPRCNT using the following formula: […]
# Score is 0 for GIPRCNT values of 100 or above, 50 for GIPRCNT values of 0, and 100 for GIPRCNT values of -100.
row,SMILES,growth
1,COc1ccc(C(=O)/C=C/c2ccc(OCc3ccc(Cl)cc3)c(OC)c2)cc1OC,83.3%
2,CN(C)CCCOc1c2ccc(Cl)cc2nc2c1oc1ccc(Cl)cc12,58.5%
3,COc1cc(/C=C/C(=O)c2cc(OC)c(OC)c(OC)c2)ccc1OCc1ccccc1,80.7%
4,COC(=O)C(C)NS(=O)(=O)/N=C1\NC(=O)NC1=C(Cl)Cl (stereo not given),110%
5,CCOC(=O)c1c(Nc2ccccc2)nn2c(N)c(C#N)c(-c3ccc(Cl)cc3)nc12,87%
6,CC(=O)Oc1ccccc1C(=O)Nc1ccc(C(=O)/C=C/c2ccncc2)cc1,108%
7,CN(C)CCCOc1c2ccccc2nc2c1oc1ccc(Cl)cc12,9.55% (active)
8,Clc1ccc2oc3c(OCCCn4ccnc4)c4ccccc4nc3c2c1,112%
9,Clc1ccc2c(NCCCN3CCOCC3)c3oc4ccccc4c3nc2c1,81.3%
10,c1ccc2c(NCCCn3ccnc3)c3oc4ccccc4c3nc2c1,-27.2% (active)
11,COc1ccc(C(=O)/C=C/c2ccc(Oc3nc(NCCO)nc(N4CCOCC4)n3)c(OC)c2)cc1,101%
12,C#Cc1nc(C2=C(C)C(OC(C)=O)/C(=N/OC(C)=O)C2)cs1 (stereo not given),92.8%
13,CN(C)c1ccc(/C=c2\sc3nc4ccccc4n3c2=O)cc1,118%
14,Cc1ccc(-c2nc(C(Cl)Cl)nc3cc(-c4ccccc4)nn23)cc1,88.8%
15,Clc1ccc2oc3c(NCCCN4CCOCC4)c4ccccc4nc3c2c1,56.8%
16,[Cl][Ru].c1ccc(-c2cccc(-c3ccccn3)n2)nc1.c1ccc(-c2ccnc3c2ccc2c(-c4ccccc4)ccnc23)cc1,-36.9% (active)
17,CS(=O)(=O)c1ccc(-c2nc3ccccn3c2-c2nc3ccc([N+](=O)[O-])cc3[nH]2)cc1,105%
18,Cc1nc(-c2cc3ccccc3oc2=O)ccc1C(=O)/C=C/c1ccc(N2CCOCC2)cc1,91.4%
19,O=C(c1ccc(Cl)cc1)C1[C@H](c2ccc(Cl)cc2)[C@@H](c2ccccc2)NC12C(=O)Nc1ccc(Br)cc12 (stereo not given in full),38.7%
20,COc1cc(-c2nc3ccc(-c4nnc(SCC(=O)Nc5ccc(C(=O)/C=C/c6ccc(Cl)cc6)cc5)o4)cc3[nH]2)cc(OC)c1OC,100%

row,SMILES,growth
1,O=C(N/N=C/c1ccc[nH]1)c1[nH]c2ccc(Br)cc2c1-c1ccccc1,31.9%
2,O=C1c2c(c3c4cc(Br)ccc4[nH]c3c3ccc4ccccc4c23)C(=O)N1CCO,110%
3,CC(C)(C)Nc1nc2c(OCCc3ccccc3)cccn2c1-c1cccc(F)c1,-81.2% (active)
4,CCCC(=O)NC(c1ccc(N(CC)CC)cc1)c1cc(C)c2cccnc2c1O (stereo not given),23%
5,O=C1Nc2ccccc2Oc2ccc(S(=O)(=O)CC3CO3)cc21 (stereo not given),85.5%
6,CC(=O)Oc1ccccc1C(=O)Nc1ccc(C(=O)/C=C/c2cccs2)cc1,122%
7,Clc1ccc2c(OCCCN3CCOCC3)c3oc4ccccc4c3nc2c1,78.2%
8,C#C[C@]1(O)CC[C@H]2[C@@H]3CC=C4c5sc(-c6ccc(F)cn6)nc5CC[C@]4(C)[C@H]3CC[C@@]21C,-28.4% (active)
9,O=C(CCCN1C(=O)/C(=C/c2ccccc2F)SC1=S)N1CCOCC1,115%
10,C#Cc1nc(C2=C(C)C(=N\O)/C(=N/O)C2)cs1,108%
11,CSc1ccc2c(c1)N(C(=O)/C(C#N)=C/c1c[nH]c3ccccc13)c1ccccc1S2,35.6%
12,C/C(=N\NC(N)=O)c1c(O)sc(=O)[nH]c1=O,109%
13,CC(O)C(NC(=O)C1CCCN1C(=O)CNC(=O)C1CC(=O)NCC(=O)NC(Cc2c[nH]c3ccccc23)C(=O)NC(Cc2ccc(O)cc2)C(=O)NCC(=O)NC(CO)C(=O)NC(CCC(N)=O)C(=O)NC(Cc2c[nH]c3ccccc23)C(=O)N1)C(=O)NCC(=O)NC(CCC(N)=O)C(=O)NC(CCCNC(=N)N)C(=O)NC(CC(=O)O)C(=O)O (stereo not given),116%
14,COc1ccc(-c2nc3ccc(-c4nnc(SCC(=O)Nc5ccc(C(C)=O)cc5)o4)cc3[nH]2)cc1,134%
15,COc1ccc(/C=N/Nc2ccnc3cc(Cl)ccc23)cc1Cl,-88% (active)
16,CN(C)CCCNc1c2ccccc2nc2c1oc1ccc(Cl)cc12,70.8%
17,COC(=O)C1CN(S(=O)(=O)/N=C2\NC(=O)NC2=C(Cl)Cl)C1,108%
18,Cc1cccc2sc(/N=C(\N)C(Cl)(Cl)Cl)nc12,118%
19,COc1ccc(/C=C/C(=O)c2ccc(NC(=O)CSc3nnc(-c4ccc5nc(-c6ccc(Cl)cc6)[nH]c5c4)o3)cc2)cc1,111%
20,Nc1cc(-c2c[nH]c3ccccc23)nc2cc(-c3c[nH]c4ccccc34)nn12,96%
